The record followed here is the antibiotic and cytotoxicity screens of Wong et al. (2023).

Among all 39,000 compounds or so, about 1,500 (3.8%) were called active. Shown is part of a subset that was picked to be rich in actives.

The test system of this test is HSkMC (human skeletal muscle cells). Description: cytotoxicity call (relative viability < 0.9). The settings on record: 10 µM.
In the case of `NCCc1ccc(O)cc1` [listing 1 of 2 here], the cytotoxicity call is “inactive”.

In the case of `C=C(C)C1C2OC(=O)C1C1(O)CC3OC34C(=O)OC2C14C` (stereo unspecified), the cytotoxicity call is “inactive”. With `Cc1ccc2c(CCN)c(C)n(C)c2c1` the entry was “inactive”. The entry for `C1C[C@@H]2C[C@@H]2N1` is “inactive”; for `C[C@@H]1O[C@@H](O[C@@H]2C[C@@H](O)[C@]3(CO)[C@H]4[C@H](O)C[C@]5(C)[C@@H](C6=CC(=O)OC6)CC[C@]5(O)[C@@H]4CC[C@]3(O)C2)[C@H](O)[C@H](O)[C@H]1O` it is “active”. The entry for `N.N.[Cl][Pt][Cl]` is “inactive”; for `CCCCCCCCCCCCCC(=O)O[C@@H]1[C@@H](C)[C@@]2(O)[C@@H](C=C(CO)C[C@]3(O)C(=O)C(C)=C[C@@H]23)[C@@H]2C(C)(C)[C@]12OC(C)=O` it is “active”; for `C[C@@H]1CN([C@@H](C)CO)C(=O)CCCn2cc(nn2)CO[C@@H]1CN(C)C(=O)Oc1ccc2ccccc2c1` it is “inactive”. In the case of `CCO[C@H]1[C@H]2CC[C@@H]1NC2`, the cytotoxicity call was “inactive”.

On to `N#CC[N+]12CCN(CC1)CC2`, for which the cytotoxicity call is “inactive”. With `Cc1ccc2[nH]cc(C[C@@H](C)N)c2c1` the entry was “inactive”; with `CC(=O)NCCSS(C)(=O)=O.CN(C)c1ccc2c(-c3ccccc3C(=O)O)c3ccc(N(C)C)cc3[o+]c2c1`, “inactive”; with `CCn1cnc2c(Nc3cccc(Cl)c3)nc(N[C@@H]3CCCC[C@@H]3N)nc21`, “active”. With `CC[C@@H](N)[C@@H](O)c1ccc(O)c(O)c1` the entry was “active”. With `O=S(=O)(O)O.Oc1cccc2cccnc12` the entry was “inactive”; with `CC12CCC3C(CCC4CC(O)CCC43C)C1CCC2O` (stereo unspecified), “inactive”; with `O=c1[nH]c2ccccc2n1CCCN1CCC(n2c(=O)[nH]c3cc(Cl)ccc32)CC1`, “inactive”. Regarding `N#C[C@H](O[C@@H]1O[C@H](CO[C@@H]2O[C@H](CO)[C@@H](O)[C@H](O)[C@H]2O)[C@@H](O)[C@H](O)[C@H]1O)c1ccccc1`, the cytotoxicity call is “inactive”.

In the case of `CC1OC(OC2C(O)C(O)C(O)C(O)C2O)C(N)CC1NC(=N)C(=O)O.Cl` (stereo unspecified), the cytotoxicity call is “inactive”. Turning to `O=C1C=C2C=CC3CC2(O1)C1CCCCN31` (stereo unspecified), the cytotoxicity call was “inactive”. With `O=[N+]([O-])C(Br)(CO)CO` [listing 1 of 2 here] the entry was “active”; with `O=[N+]([O-])C(Br)(CO)CO` [listing 2 of 2 here], “active”; with `CC(C)C12OC1C1OC13C1(C)CCC4=C(COC4=O)C1CC1OC13C2O` (stereo unspecified), “inactive”. The entry for `O=[As]O[As]=O` (stereo unspecified) is “inactive”; for `CO[C@@H]1C=C[C@@H]2[C@H]1N2CCCO` (stereo partly specified) it is “inactive”. For the compound `CCn1nc(-c2cccnc2)nc2c(=O)n(C)c(=O)nc1-2`, the cytotoxicity call is “active”. The entry for `NCCc1ccc(O)cc1` [listing 2 of 2 here] is “inactive”. The entry for `NCc1cc(=O)[nH]o1` is “inactive”.

Regarding `c1ccc2c(c1)sc1ccccc12`, the cytotoxicity call is “active”. As for `O=C(O)[C@H]1[C@H](C(=O)O)[C@H]2CC[C@@H]1O2`, the cytotoxicity call is “inactive”. The entry for `C[C@H]1O[C@H](n2cnc3c(N)ncnc32)C[C@@H]1O` is “inactive”. With `O=C1[O][Pt]2([NH][C@@H]3CCCC[C@H]3[NH]2)[O]C1=O` the entry was “active”; with `CCCCCCCCCCCCCCCC[N+](C)(C)C.[Br-]`, “active”. With `CN(C)C(=O)CCC(=O)N1C[C@H]2C[C@@H]1CN2` the entry was “inactive”; with `CC1OC(OC2C=C3CCC4C(CCC5(C)C(c6ccc(=O)oc6)CCC45O)C3(C)CC2)C(O)C(O)C1O` (stereo unspecified), “active”.

As for `Cc1cnc(C(=O)N2C[C@H]3CNC[C@H]3C2)cn1`, the cytotoxicity call is “inactive”.

Turning to `N=C(N)N/N=C/c1ccc2c(c1)OCO2`, the cytotoxicity call is “inactive”. On to `NCCO.NCCO.O[AsH]O[AsH]O` (stereo unspecified), for which the cytotoxicity call is “inactive”.

`O.O.O.O=C([O-])C1[O][Sb]2[O]C(=O)C([O]2)C(C(=O)[O-])[O][Sb]2[O]C(=O)C1[O]2.[K+].[K+]` (stereo unspecified): the cytotoxicity call was “inactive”. As to `OCC1CCCN2CCCCC12` (stereo unspecified), the cytotoxicity call was “inactive”. For `Cc1cc2c(C(C)C)c(O)c(O)c(C=O)c2c(O)c1-c1c(C)cc2c(C(C)C)c(O)c(O)c(C=O)c2c1O` [listing 2 of 2 here], the cytotoxicity call is “inactive”.

Regarding `CCCCC(=O)N1CC[C@H]2CNC[C@H]21`, the cytotoxicity call was “inactive”. With `COc1ccc(O)c(C(C)(C)C)c1` the entry was “inactive”; with `S=C=Nc1cccc(C2(N3CCCCC3)CCCCC2)c1`, “inactive”.

For the compound `NC1CC1c1ccccc1.O=S(=O)(O)O` (stereo unspecified), the cytotoxicity call was “inactive”. On to `CN(C)C(=O)[C@@]1(Cc2ccccc2CN=[N+]=[N-])N=C(c2ccc(OCCCO)cc2)O[C@H]1c1ccccc1N=[N+]=[N-]`, for which the cytotoxicity call is “inactive”.

Turning to `COC(=O)C[C@H]1CC[C@@H]2NC[C@@H](O)COC[C@H]2O1`, the cytotoxicity call is “inactive”. The entry for `O=c1[nH]c2ccccc2n1C1CCN(CCCC(c2ccc(F)cc2)c2ccc(F)cc2)CC1` is “active”; for `CCNC(=O)[C@H]1O[C@H](n2cnc3c(N)ncnc32)[C@@H](O)[C@@H]1O` it is “inactive”; for `CC(=O)[O][Hg][c]1ccccc1` it is “active”. With `COc1cc([C@@H](O)CN)ccc1O` the entry was “inactive”; with `C=C1[C@@H](C)[C@H]2[C@H](Cc3ccccc3)NC(=O)[C@]23[C@H](OC(C)=O)/C=C/[C@](C)(O)C(=O)[C@@H](C)C/C=C/[C@H]3[C@@H]1O`, “active”; with `O=C(O)CNCP(=O)(O)O`, “inactive”. With `CN1[C@@H](CO)[C@@H]2c3ccccc3NC[C@@H]21` the entry was “inactive”; with `Cc1cc2c(C(C)C)c(O)c(O)c(C=O)c2c(O)c1-c1c(C)cc2c(C(C)C)c(O)c(O)c(C=O)c2c1O` [listing 1 of 2 here], “active”.

On to `COCC(=O)N1[C@@H]2c3ccc(C4=CCCC4)c(=O)n3C[C@H]1[C@H](CO)[C@H]2C(=O)OC`, for which the cytotoxicity call was “inactive”.

Consider `CC(=O)O[C@H]1C[C@H](O[C@H]2[C@@H](O)C[C@H](O[C@H]3[C@@H](O)C[C@H](O[C@H]4CC[C@@]5(C)[C@@H](CC[C@H]6[C@@H]5C[C@@H](O)[C@]5(C)[C@@H](C7=CC(=O)OC7)CC[C@]65O)C4)O[C@@H]3C)O[C@@H]2C)O[C@H](C)[C@H]1O[C@@H]1O[C@H](CO)[C@@H](O)[C@H](O)[C@H]1O`, for which the cytotoxicity call is “active”.

With `O=C(O)C=CCO`, the cytotoxicity call is “inactive”. The entry for `COc1ccc(CCN)cc1O` is “inactive”; for `CC12C(=O)OC(=O)C1(C)C1CCC2O1` (stereo unspecified) it is “inactive”. The entry for `Cc1cc(C2=NO[C@](c3cc(Cl)cc(Cl)c3)(C(F)(F)F)C2)ccc1C(=O)NCC(=O)NCC(F)(F)F` is “active”.
